Results taken from the supplement of paper PMC11732987, “Enantioselective OTUD7B fragment discovery through chemoproteomics screening and high-throughput optimisation” (Communications Chemistry, 2025).

Tests used:
Test in all cases: log2 ratio of Biotin-Ahx-Ub-VS probe labelling (fragment/DMSO); higher = less target engagement (more negative = stronger competition), active = hit call of the paper (q ≤ 0.05, log2 ratio ≤ -1)
Details in all cases: compound concentration: 200 uM; treatment time: 3 h
USP42 = biological target: T1, USP42 (UniProt Q9H9J4)
T1 sequence (whole entry): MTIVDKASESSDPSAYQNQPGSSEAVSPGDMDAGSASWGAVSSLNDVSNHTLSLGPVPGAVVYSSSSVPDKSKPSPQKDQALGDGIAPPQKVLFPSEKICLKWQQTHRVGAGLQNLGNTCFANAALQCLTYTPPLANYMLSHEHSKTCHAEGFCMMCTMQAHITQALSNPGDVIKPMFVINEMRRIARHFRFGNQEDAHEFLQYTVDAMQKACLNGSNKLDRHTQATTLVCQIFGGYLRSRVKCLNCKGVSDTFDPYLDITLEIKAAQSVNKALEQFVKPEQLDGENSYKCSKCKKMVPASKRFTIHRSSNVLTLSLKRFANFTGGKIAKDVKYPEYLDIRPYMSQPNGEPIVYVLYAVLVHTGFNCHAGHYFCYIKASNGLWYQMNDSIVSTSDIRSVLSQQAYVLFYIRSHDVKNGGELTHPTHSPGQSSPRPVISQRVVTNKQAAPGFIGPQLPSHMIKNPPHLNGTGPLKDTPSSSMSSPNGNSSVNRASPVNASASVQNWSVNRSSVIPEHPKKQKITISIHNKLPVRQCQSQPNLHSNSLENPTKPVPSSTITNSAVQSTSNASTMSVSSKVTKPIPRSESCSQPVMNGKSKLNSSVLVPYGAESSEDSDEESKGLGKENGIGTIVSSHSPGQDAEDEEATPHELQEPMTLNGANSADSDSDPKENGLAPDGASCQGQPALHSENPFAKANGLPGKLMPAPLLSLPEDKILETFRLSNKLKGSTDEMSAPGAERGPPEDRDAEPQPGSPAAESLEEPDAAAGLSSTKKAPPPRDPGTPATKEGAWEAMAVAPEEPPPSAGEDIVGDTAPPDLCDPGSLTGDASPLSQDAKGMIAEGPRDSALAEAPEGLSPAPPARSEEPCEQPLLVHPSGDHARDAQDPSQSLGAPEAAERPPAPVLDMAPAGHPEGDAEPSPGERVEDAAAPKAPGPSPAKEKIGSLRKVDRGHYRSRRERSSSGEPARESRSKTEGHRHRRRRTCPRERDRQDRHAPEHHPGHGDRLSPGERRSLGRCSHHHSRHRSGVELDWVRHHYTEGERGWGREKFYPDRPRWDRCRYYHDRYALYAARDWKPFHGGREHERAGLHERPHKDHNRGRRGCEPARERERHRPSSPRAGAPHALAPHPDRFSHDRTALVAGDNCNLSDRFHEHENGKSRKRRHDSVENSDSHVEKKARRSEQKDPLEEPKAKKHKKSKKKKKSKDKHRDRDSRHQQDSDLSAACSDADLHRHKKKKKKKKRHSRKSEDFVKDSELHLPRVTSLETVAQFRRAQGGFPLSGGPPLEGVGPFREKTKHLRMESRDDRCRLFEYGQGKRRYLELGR
Method in brief: (§1)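 The table lists average log2 ratios of fragment over vehicle, from an unpaired t-test on global-median-normalised Spectronaut label-free quantities. Proteins with ≥2 unique peptides were used. Samples were HEK293T lysate (495 µg) treated in triplicate with fragment at 200 µM or vehicle for 3 h, then with Biotin-Ahx-Ub-VS (0.5 µM final) for 1 h, with labelled DUBs NeutrAvidin-enriched and run by diaPASEF LC-MS/MS.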

USP46 = USP46 (UniProt P62068)
Method in brief: as §1

USP47 = biological target: T2, USP47 (UniProt Q96K76)
T2 sequence (whole entry): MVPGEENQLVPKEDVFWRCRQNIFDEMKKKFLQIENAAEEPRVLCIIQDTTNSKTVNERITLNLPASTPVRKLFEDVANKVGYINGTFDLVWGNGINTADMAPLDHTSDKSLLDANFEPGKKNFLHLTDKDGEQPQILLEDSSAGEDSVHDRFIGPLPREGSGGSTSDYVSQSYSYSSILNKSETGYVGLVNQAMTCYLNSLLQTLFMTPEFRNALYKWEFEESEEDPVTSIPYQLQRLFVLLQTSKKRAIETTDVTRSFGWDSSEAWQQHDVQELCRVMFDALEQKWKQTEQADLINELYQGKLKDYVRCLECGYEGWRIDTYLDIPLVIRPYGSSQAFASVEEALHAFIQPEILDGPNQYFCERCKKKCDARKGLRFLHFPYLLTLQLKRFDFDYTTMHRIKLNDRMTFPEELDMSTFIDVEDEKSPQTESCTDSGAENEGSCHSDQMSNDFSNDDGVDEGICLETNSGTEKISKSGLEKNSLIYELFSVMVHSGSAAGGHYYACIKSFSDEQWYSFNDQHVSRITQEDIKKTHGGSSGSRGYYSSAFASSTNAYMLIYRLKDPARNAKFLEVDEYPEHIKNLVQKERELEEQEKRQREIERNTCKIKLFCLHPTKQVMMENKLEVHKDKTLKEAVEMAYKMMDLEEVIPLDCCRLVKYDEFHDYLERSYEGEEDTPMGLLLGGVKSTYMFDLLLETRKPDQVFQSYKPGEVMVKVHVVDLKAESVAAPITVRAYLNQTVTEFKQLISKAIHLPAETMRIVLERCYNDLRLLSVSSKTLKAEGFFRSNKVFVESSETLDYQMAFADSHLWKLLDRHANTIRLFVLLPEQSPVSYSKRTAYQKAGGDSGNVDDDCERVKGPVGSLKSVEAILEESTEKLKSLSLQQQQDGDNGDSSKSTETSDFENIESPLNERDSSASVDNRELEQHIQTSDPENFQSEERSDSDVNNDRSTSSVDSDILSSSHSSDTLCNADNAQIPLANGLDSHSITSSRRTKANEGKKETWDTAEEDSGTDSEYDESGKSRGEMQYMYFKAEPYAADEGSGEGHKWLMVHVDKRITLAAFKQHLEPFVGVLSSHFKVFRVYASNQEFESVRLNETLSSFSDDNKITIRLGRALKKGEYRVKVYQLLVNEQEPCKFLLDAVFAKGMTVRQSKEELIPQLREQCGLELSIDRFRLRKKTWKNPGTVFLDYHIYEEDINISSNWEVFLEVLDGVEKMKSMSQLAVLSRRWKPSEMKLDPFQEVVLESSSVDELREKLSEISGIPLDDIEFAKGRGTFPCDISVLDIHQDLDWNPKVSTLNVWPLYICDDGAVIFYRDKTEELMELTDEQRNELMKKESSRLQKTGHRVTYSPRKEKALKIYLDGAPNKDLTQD
Method in brief: as §1

USP48 = biological target: T3, USP48 (UniProt Q86UV5)
T3 sequence (whole entry): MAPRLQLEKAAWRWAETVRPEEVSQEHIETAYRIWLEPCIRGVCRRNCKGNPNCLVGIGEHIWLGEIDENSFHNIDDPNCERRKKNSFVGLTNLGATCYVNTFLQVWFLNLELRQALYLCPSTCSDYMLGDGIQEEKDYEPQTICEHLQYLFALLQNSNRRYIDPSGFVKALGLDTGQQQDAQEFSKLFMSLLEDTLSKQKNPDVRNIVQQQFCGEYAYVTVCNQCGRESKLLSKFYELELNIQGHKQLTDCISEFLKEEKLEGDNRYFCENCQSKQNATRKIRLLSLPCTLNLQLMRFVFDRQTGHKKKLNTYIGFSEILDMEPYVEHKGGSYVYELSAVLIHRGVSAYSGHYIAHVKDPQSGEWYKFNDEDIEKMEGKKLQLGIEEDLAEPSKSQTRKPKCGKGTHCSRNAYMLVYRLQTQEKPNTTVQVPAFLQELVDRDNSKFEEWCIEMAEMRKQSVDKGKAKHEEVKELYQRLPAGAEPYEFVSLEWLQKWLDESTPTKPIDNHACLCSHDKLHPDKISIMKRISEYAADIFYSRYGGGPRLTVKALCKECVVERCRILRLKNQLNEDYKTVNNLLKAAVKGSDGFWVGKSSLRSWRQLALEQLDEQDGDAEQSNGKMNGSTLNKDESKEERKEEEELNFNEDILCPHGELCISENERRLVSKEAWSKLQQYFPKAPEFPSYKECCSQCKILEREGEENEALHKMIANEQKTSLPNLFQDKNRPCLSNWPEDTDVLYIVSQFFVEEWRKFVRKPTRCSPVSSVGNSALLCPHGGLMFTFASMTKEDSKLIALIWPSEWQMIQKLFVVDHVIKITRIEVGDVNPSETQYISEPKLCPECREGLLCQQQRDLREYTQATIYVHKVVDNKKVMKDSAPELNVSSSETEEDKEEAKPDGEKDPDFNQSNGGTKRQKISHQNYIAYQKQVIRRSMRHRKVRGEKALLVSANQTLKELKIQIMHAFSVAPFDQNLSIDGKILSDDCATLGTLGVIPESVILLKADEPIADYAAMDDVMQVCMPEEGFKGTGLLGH
Method in brief: as §1

USP5 = biological target: T4, USP5 (UniProt P45974)
T4 sequence (whole entry): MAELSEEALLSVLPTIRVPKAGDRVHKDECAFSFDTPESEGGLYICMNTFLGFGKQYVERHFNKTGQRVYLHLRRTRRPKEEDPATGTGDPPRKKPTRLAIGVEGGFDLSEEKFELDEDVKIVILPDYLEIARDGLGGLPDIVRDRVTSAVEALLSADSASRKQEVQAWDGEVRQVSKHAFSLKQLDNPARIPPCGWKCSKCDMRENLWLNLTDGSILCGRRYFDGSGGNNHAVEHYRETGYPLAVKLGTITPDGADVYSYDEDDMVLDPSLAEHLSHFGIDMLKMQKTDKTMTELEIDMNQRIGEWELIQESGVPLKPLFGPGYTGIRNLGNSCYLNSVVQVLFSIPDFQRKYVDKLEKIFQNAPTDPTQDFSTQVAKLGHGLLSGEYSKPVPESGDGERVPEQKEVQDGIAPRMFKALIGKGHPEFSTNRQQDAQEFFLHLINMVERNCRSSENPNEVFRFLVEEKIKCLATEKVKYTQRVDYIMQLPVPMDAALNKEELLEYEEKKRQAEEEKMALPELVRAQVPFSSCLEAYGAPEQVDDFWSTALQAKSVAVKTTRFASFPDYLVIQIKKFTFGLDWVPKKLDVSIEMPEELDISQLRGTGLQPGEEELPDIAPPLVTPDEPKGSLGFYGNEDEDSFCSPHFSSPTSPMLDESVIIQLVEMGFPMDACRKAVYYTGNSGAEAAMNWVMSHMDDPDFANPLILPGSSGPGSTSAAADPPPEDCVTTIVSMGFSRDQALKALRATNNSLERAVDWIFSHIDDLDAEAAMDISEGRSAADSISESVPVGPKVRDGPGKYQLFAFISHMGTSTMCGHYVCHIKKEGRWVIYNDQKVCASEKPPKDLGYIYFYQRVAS
Method in brief: as §1

USP54 = USP54 (UniProt Q70EL1)
Method in brief: as §1

USP7 = USP7 (UniProt Q93009)
Method in brief: as §1

USP8 = biological target: T5, USP8 (UniProt P40818)
T5 sequence (whole entry): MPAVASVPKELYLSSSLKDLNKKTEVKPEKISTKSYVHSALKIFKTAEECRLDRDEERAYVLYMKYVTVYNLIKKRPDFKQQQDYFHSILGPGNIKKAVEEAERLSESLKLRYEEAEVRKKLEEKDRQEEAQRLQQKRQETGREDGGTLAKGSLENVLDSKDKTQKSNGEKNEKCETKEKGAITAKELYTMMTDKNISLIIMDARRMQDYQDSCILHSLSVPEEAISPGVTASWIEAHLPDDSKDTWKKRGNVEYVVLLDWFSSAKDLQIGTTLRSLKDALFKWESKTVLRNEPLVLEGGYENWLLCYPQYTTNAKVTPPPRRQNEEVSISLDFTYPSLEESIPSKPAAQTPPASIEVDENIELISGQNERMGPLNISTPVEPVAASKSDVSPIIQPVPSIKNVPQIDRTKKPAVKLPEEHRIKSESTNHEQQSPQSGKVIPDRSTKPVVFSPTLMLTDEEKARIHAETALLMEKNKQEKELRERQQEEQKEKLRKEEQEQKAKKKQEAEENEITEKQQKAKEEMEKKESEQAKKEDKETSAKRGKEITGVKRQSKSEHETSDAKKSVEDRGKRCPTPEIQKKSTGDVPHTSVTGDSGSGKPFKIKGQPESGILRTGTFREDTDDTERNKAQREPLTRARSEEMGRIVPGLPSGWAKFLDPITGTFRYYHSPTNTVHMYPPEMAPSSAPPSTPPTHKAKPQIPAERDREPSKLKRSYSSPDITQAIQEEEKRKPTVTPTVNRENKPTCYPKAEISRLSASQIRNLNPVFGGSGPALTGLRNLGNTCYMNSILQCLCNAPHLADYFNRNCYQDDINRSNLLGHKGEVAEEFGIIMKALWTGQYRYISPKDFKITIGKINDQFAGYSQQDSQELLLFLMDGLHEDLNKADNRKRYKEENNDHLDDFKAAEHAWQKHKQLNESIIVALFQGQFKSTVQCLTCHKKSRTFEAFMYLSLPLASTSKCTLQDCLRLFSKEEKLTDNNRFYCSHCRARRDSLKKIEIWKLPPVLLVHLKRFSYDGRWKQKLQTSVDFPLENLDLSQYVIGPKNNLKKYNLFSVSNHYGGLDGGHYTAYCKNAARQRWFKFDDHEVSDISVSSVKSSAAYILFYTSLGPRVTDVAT
Method in brief: as §1

USP9X = USP9X (UniProt Q93008)
Method in brief: as §1

UniProt O00487 = biological target: UniProt O00487
Method in brief: as §1

Measured: log2 ratio of Biotin-Ahx-Ub-VS probe labelling

Sequence of USP46 (P62068 whole entry): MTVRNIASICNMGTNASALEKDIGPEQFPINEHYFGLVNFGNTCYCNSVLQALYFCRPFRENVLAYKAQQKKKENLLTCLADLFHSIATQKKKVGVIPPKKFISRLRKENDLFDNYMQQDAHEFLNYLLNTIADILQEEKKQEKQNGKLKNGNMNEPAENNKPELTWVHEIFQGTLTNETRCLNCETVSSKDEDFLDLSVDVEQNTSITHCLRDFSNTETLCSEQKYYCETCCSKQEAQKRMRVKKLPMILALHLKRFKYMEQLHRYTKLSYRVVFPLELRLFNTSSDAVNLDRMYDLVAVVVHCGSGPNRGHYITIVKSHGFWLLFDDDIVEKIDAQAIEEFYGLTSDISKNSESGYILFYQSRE
Sequence of UniProt O00487 (O00487 whole entry): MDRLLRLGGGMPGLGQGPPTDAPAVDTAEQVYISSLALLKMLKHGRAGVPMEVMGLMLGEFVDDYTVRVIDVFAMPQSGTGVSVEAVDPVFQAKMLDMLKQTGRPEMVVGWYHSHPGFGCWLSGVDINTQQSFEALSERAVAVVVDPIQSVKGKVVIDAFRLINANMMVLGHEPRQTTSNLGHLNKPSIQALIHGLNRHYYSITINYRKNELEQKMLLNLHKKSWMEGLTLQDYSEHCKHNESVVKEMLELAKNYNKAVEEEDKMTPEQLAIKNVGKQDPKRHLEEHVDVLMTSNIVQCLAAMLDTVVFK
Sequence of USP54 (Q70EL1 whole entry): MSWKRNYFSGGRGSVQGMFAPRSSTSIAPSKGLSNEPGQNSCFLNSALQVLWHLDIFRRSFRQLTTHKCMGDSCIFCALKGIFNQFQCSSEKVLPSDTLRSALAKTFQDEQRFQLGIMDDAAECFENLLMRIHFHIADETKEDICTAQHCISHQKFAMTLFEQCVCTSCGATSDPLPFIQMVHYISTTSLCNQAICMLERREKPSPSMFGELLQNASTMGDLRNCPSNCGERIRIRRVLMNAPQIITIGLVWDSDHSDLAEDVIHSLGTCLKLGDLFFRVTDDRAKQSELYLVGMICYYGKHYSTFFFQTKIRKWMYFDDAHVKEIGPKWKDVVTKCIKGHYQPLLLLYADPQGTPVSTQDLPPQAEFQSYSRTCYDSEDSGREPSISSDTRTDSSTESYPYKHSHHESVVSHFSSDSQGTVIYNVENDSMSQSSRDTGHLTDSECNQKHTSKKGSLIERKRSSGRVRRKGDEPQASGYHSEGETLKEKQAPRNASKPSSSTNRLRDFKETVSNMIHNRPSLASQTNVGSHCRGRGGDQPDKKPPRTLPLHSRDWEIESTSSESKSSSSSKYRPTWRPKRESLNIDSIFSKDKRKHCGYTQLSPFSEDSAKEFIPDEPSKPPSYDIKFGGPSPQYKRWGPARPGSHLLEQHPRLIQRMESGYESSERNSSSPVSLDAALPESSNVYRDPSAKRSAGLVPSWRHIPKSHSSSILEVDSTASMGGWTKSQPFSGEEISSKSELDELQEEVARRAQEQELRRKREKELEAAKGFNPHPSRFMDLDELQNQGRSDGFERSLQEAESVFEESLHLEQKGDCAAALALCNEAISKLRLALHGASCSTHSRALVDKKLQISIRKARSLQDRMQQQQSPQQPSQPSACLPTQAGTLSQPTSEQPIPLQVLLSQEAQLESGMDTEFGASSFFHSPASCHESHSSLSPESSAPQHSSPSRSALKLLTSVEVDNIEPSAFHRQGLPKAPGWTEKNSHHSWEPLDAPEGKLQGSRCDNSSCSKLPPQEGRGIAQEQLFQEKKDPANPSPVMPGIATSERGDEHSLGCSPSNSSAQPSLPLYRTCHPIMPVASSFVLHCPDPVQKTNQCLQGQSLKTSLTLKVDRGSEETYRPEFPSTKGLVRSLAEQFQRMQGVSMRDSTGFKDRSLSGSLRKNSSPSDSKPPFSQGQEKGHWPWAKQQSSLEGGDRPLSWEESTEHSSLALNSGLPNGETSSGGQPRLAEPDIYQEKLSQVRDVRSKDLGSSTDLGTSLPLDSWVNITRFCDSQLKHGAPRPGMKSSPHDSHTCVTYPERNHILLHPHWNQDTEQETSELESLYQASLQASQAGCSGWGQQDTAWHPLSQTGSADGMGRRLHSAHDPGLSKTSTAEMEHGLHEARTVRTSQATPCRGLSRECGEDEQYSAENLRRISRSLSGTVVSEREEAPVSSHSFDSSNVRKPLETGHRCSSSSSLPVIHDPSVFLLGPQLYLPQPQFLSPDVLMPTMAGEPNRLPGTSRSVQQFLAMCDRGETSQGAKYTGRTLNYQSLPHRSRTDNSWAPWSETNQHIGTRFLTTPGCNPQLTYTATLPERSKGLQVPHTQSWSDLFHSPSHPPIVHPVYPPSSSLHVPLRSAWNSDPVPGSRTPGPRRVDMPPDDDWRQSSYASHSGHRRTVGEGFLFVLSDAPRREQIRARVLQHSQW
Sequence of USP9X (Q93008 whole entry): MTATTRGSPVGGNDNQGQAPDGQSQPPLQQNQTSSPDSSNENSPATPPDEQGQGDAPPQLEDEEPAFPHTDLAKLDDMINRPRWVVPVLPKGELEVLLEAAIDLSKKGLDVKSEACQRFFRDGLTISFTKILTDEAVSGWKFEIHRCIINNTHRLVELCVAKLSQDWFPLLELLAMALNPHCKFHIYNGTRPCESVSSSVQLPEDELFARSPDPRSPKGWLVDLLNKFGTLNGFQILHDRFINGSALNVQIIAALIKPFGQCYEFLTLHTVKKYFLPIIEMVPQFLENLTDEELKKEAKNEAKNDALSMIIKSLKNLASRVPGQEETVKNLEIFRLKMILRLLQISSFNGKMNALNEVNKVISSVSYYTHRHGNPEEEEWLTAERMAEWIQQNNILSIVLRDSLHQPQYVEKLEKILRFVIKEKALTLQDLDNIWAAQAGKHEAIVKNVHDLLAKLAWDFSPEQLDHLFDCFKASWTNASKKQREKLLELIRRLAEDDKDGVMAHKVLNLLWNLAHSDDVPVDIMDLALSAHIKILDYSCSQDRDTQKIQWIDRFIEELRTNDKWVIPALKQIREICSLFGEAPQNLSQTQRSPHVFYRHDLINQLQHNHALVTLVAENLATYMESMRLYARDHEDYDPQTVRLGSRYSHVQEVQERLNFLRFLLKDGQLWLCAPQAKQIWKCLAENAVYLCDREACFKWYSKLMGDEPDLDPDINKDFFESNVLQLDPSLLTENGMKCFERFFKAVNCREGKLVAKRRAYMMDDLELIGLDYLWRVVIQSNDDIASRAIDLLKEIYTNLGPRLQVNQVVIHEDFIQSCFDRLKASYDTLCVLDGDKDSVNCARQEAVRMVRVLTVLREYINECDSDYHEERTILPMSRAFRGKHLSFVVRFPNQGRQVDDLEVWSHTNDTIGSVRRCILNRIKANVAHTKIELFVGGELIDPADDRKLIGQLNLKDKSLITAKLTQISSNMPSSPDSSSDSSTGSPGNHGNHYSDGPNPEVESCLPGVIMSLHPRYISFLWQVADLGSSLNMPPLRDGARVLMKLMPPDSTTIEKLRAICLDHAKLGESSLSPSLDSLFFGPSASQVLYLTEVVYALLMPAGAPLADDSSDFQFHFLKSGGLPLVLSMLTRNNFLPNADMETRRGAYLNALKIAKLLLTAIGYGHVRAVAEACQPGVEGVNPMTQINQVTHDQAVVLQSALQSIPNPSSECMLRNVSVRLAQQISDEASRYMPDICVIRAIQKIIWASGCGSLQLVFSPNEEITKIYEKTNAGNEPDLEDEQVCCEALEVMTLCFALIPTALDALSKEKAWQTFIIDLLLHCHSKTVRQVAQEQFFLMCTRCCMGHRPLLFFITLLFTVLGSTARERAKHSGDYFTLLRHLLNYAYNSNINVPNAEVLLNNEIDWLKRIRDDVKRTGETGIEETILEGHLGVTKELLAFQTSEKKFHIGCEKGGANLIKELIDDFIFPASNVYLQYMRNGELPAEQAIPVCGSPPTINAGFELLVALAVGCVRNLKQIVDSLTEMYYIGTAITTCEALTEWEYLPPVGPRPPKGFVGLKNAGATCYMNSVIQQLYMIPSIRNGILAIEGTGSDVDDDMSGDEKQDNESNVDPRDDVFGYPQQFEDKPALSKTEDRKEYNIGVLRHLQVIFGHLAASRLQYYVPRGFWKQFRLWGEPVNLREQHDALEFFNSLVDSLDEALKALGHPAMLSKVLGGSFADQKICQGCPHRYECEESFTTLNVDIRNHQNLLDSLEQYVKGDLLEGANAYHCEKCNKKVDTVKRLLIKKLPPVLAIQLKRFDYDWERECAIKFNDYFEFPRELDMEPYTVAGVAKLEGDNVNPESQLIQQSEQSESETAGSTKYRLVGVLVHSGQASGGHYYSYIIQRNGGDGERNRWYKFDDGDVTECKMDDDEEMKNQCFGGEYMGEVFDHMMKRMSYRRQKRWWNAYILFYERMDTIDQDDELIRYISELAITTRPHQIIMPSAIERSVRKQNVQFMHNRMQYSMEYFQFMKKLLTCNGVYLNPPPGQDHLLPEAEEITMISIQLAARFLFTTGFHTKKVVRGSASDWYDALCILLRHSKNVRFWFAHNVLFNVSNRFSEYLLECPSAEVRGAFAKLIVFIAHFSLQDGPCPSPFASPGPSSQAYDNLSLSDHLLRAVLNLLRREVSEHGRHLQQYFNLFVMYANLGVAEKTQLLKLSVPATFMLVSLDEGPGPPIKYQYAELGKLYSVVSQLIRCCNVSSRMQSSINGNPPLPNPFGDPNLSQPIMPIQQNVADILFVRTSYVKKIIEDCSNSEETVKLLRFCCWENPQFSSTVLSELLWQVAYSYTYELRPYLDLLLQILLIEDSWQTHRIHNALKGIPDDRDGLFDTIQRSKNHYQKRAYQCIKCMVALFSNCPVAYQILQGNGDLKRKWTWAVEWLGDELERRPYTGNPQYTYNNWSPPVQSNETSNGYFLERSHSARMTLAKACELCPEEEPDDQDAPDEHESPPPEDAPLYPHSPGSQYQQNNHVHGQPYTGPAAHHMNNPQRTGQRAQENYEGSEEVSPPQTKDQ

Cc1cccc2nc(CCNC(=O)CCl)cn12.Cl
inactive: USP42 -0.108 | USP46 -0.0973 | USP47 0.216 | USP48 -0.0534 | USP5 -0.101 | USP54 0.94 | USP7 -0.308 | USP8 -0.222 | USP9X -0.455 | UniProt O00487 -0.163

Cc1ccc(C(=O)NCCNC(=O)CCl)cc1
inactive: USP42 -0.216 | USP46 0.0112 | USP47 -0.158 | USP48 -0.318 | USP5 -0.123 | USP54 0.576 | USP7 -0.262 | USP8 -0.271 | USP9X -0.316 | UniProt O00487 -0.0816

CC(C)n1nccc1NC(=O)CCl
inactive: USP42 -0.0446 | USP46 0.0362 | USP47 -0.313 | USP48 -0.375 | USP5 0.00439 | USP54 0.614 | USP7 -0.278 | USP8 -0.493 | USP9X -0.225 | UniProt O00487 -0.188

O=C(CCl)N1CCC(C(O)c2ccc(F)cc2)CC1 (stereo not given)
inactive: USP42 0.365 | USP46 0.252 | USP47 -0.324 | USP48 0.00604 | USP5 0.131 | USP54 -0.000277 | USP7 -0.0695 | USP8 0.0961 | USP9X 0.23 | UniProt O00487 0.0841
